# D3 ag: activates the human D3 dopamine receptor; P35462; D3R DiscoveRx beta-arrestin cells, luminescence, 90 min; max activation, %; 410,000 tested, 0.58% active; AID 652048; in the data active means max activation above about 30%; further: 0% is about no effect
# Target sequence (P35462 whole entry, looked up): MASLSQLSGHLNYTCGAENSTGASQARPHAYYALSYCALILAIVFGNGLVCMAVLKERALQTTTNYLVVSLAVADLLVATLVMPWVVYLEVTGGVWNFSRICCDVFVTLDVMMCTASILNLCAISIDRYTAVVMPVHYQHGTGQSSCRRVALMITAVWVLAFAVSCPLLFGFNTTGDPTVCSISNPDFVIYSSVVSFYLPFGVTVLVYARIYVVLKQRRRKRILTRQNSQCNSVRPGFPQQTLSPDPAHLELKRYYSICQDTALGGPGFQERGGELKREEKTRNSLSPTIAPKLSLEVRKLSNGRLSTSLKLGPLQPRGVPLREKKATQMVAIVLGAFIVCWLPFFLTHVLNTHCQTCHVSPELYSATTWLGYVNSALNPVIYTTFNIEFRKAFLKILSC
#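 Cells at 1500/well, incubated overnight, then treated with pinned compounds (dopamine as control) for 90 min at 37 degrees C. DiscoveRx reagent added for 30 - 60 minutes at room temperature; luminescence read.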
# IL-1B inflam inh: blocks inflammasome-driven IL-1 beta release; THP-1 LPS/ATP IL-1B secretion, AlphaLISA, 16 h; hits give low values; activity change, % at 57.5 µM; 360,000 tested, 4.7% active; in the data active means activity change below about -50%; inconclusive means mostly about -30% to -49%; further: on the % scale 0 is the no-effect control and ±100 the full control effect
#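 THP-1 cells pretreated 1 hr with compounds (up to 57.5 uM final), then stimulated with LPS (250 ng/mL final) plus ATP (1.25 mM final); secreted IL-1B measured by AlphaLISA after 16 hr, decreased signal indicating inhibition.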
# S2 tox: reduces viability in counter-screen for ATXN expression inhibitors; AID 651635; 400,000 tested, 0.49% active; S2 cells (HEK-293 line with an ATXN2-luciferase reporter) viability, CellTiter-Fluor protease fluorescence, 24 h; Potency, µM (top dose mostly 56.7 µM), usual class: cytotoxic; further: potency means the concentration at half of the fitted maximal effect; nearly all actives have a fitted effect of over 40% in size
# Integrin act MD: integrin-mediated muscular dystrophy alleviation activation; 350,000 tested, 0.064% active; alpha7betagal myoblasts, beta-gal FDG fluorescence, 48 h; Potency, µM (doses to about 38.3 µM), for the others: at the top dose activation, usual class: activators;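 further: potency means the concentration at half of the fitted maximal effect; 100% = response of the positive control SU9516; nearly all actives have a fitted effect of over 60% in size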
#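 alpha7betagal+/- myoblasts (passage 13, 250/well) treated 48 h at 37C with compounds at 1:260 dilution of DMSO stock. Lysed, then beta-galactosidase activity read as FDG fluorescence (ex 480/em 540) after 30 min, with pre-read for autofluorescence.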
# D3 antag: blocks the human D3 dopamine receptor | D3R cells, DiscoveRx beta-arrestin luminescence, antagonist mode; hits give low values | 360,000 tested, 2.5% active | max response, negative = inhibition, % | AID 652054; in the data active means max response below about -50%; inconclusive means no clear call, values can overlap the other calls; further: on the % scale 0 is the no-effect control and ±100 the full control effect
#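 Cells expressing the human receptor were seeded at 1500 cells/well, incubated overnight at 37 degrees C in 5% CO2, then exposed to library compounds with dopamine controls for 90 minutes at 37 degrees C before luminescent detection.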
# ATXN2 expr inh: reduces ATXN2 reporter expression in HEK-293 cells; Potency, µM (titrated, usually from 57 µM), without a hit: at the top dose activity change, negative = inhibition, most hits filed as inhibitors; 360,000 tested, 0.72% active; HEK-293 ATXN2-luciferase reporter, luminescence, 24 h; further: potency means the concentration at half of the fitted maximal effect; on the % scale 0 is the no-effect control and ±100 the full control effect; nearly all actives have a fitted effect of over 55% in size
#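 qHTS (up to 57 uM final) was run with 24 h compound exposure of reporter cells at 37 °C. Each well was multiplexed: SteadyGlo luminescence measured ATXN2-luciferase expression after a fluorogenic Gly-Phe-AFC viability readout (25 uM final).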
# Starred values were filed as active, the others as inactive; i = inactive; ? = inconclusive; . = not tested or not shown; ! = a repeat was not active. Sampled rows, rich in hits. Any-hit rate of the full collection: about 7%. Unless noted, the call rests on the fitted dose curve; in most records, active means well fitted curve in the direction sought with a large enough effect; inconclusive means small, poorly fitted or top-dose-only effect, or another doubt; inactive means no such curve, though single readings can be large; an effect the other way counts as inactive or inconclusive.
SMILES,D3 ag,IL-1B inflam inh,S2 tox,Integrin act MD,D3 antag,ATXN2 expr inh
O=C(CSCc1ccccc1)N=Nc1c(O)[nH]c2ccccc12,-8,-3,i,19%,0,38%
COc1ccc(-n2cc(CNCCc3cscn3)c(-c3ccccc3Cl)n2)cc1,-9,-63*,?,0%,-101*,-23%
Cc1ccc(-c2nc(-c3ccccn3)no2)cc1Cl,3,17,i,-9%,-10,10µM*
CCc1nc(Nc2ccccc2OC)c2oc3ccccc3c2n1,1,-54*,i,-9%,34,-8%
Cc1ccc(S(=O)(=O)N2CCCc3ccccc32)cc1,3,32,i,-26%,-24,.
CCCS(=O)(=O)NC(=O)C1(C)CCCN(C(=O)c2cc(C(C)(C)C)nn2C)C1 (stereo not drawn),2,12,i,.,-29,4%
CCc1nc2c(OCc3ccc(Cl)cc3Cl)cccn2c1N(C=O)Cc1ccc(OC)cc1,5,-67*,i,.,54,?
CCN1CCN(Cc2ccc(NC(=O)c3cc(NC(=O)c4ccc5n[nH]nc5c4)cc(OC)c3)cc2C(F)(F)F)CC1,4,2,i,3%,0,9%
O=C1NC(Cc2ccc(O)cc2)c2nc3cc(Cl)ccc3c(=O)n2-c2ncccc21 (stereo not drawn),-4,-12,?,-1%,4,-4%
CC(C)(C)OC(=O)NCc1ccc(CNC(=O)c2nc[nH]c2C(=O)NCc2ccccc2)cc1,12,-19,?,-33%,21,-23%
Cc1ccc(C)c(OCc2cc(C(=O)NC3CCN(Cc4ccccc4)CC3)no2)c1,-27,?,i,-64%,-93*,-18%
COc1cccc(/C=N/NC(=O)C(C)n2nc(C)c([N+](=O)[O-])c2C)c1O (stereo not drawn),6,37,?,-10%,19,25µM*
Cc1ccc2nc(N(CCCN(C)C)C(=O)c3ccc(Br)s3)sc2c1,-10,-79*,22µM*!,-42%,-53*,?
CC(C)(C)NC(=O)C(c1ccc(-c2ccccc2)cc1)n1c(=O)c(-c2ccccc2)nc2ccccc21 (stereo not drawn),7,12,.,.,17,.
Cc1sc2nc(C3CC3)nc(SCC(=O)N3CCc4ccccc4C3)c2c1C,46*,-75*,?,-22%,50,-3%
O=C(c1ccc(C#CC2(O)CCCCC2)cc1)N1CCN(C(c2ccccc2)c2ccccc2)CC1,-8,-58*,?,-54%,-1,4%
CCCOC(=O)c1ccc(Cn2nnc3sc4c(c3c2=O)CCC(C)C4)cc1 (stereo not drawn),10,.,i,.,.,10%
COC(=O)CN1C(C)=Nc2ccc(C)cc2C1c1ccccc1 (stereo not drawn),-9,-53*,i,20%,7,-14%
Nc1cc(OC(=O)c2cccs2)nn1S(=O)(=O)c1ccccc1,1,-4,i,-22%,-11,-4%
COC(=O)c1cn(C(=O)c2cccc(C)c2)c2ccccc12,-2,-11,?,16%,5,1%
Cc1nc2sccn2c(=O)c1S(=O)(=O)NC(C)c1ccccc1 (stereo not drawn),1,-13,i,25%,-6,11%
Cc1cccc(CC(=O)NC2CCCCCC2)c1,7,-3,i,27%,1,.
Cc1cc(C)c2c(=O)n(CC(=O)Nc3cccc(F)c3)sc2n1,-8,0,i,-72%,?,-19%
COc1ccc(NC(=O)c2oc3ccccc3c2NC(=O)COc2ccccc2OC)c(OC)c1,58*,-6,.,6%,-1,?
Cc1ccc(OC(C)C(=O)N2CCc3ccccc32)cc1 (stereo not drawn),-5,10,i,-8%,-19,4%
SMILES,D3 ag,IL-1B inflam inh,S2 tox,Integrin act MD,D3 antag,ATXN2 expr inh
COc1ccc(OC2C(=O)N(Cc3ccc4c(c3)OCO4)C2c2cccs2)cc1 (stereo not drawn),17,-81*,i,-30%,45,-15%
CCc1ccc(-c2cc(C)no2)cc1S(=O)(=O)NCCCN1CCN(c2ccccc2)CC1,0,-19,?,-50%,-77*,?
COc1ccc2[nH]c(=O)c(CN(CCO)C(=O)NCc3ccccc3)cc2c1,20,14,i,21%,-9,-6%
CC(C)(C)OC(=O)NCc1nc(N)n[nH]1,3,5,i,19%,-9,7%
CN(CCc1ccccc1)C(=O)c1ccc(NC(=O)Cc2cccc(NC(=O)C3CCN(C(=O)C4CCCC4)CC3)c2)cc1,-30,22,?,0%,51,0%
COc1cccc(NC(=O)CN(C)C(=O)Cc2n[nH]c(=O)c3ccccc23)c1,4,20,i,28%,17,3%
OC(Cc1ccncc1)c1ccccc1Cl (stereo not drawn),4,-4,i,-3%,5,-10%
OCCC1CN(Cc2cc3c(cc2Cl)OCO3)CCN1C1CCCC1 (stereo not drawn),-14,?,i,0%,-53*,.
CSc1nnc(NC(=O)c2nc(S(=O)(=O)Cc3cccc(C)c3)ncc2Cl)s1,-2,-102*,22µM*,-73%,-54*,28µM*
Cc1cccc(C(=O)NCCC(=O)NCc2ccccc2Cl)c1,-3,-8,i,15%,-2,-5%
COc1ccc(Cc2nnc(Nc3ccc(C)cc3C)[nH]c2=O)cc1,-2,-3,i,6%,-61*,-6%
Cc1cccn2c(=O)c(/C=C(\C#N)C(=O)NCc3ccco3)c(N3CCCCCC3)nc12,-8,-29,?,-36%,7,.
COc1cc(/C=N/NC(=O)c2ccc(Cl)cc2)ccc1OCC(=O)N1CC(C)OC(C)C1 (stereo not drawn),-24,-10,i,-449%,-54*,-20%
CCN1CCN(c2ccc(Cl)cc2NC(=O)c2ccc(-n3nc(C)cc3C)cc2)CC1,-13,-64*,i,-70%,-8,?
COc1ccc(NC(=S)NC(NC(=O)c2ccc(Cl)cc2Cl)C(Cl)(Cl)Cl)c([N+](=O)[O-])c1 (stereo not drawn),-12,-95*,?,-7%,-23,?
O=C(O)C(c1ccccc1)C(O)C1CC=CCC1 (stereo not drawn),1,-11,i,-9%,-9,4%
Cc1cc(=O)n2[nH]c(SCc3ccccc3Cl)nc2n1,7,32,i,-4%,5,-6%
CCOc1ccccc1-n1c(SCC(=O)Nc2ccc(CC)cc2)nc2n[nH]c(C)c2c1=N,9,-7,20µM*,-28%,0,?
CC(C)Oc1ccc(C(=O)Nc2nc3ccccc3[nH]2)cc1,2,-4,i,-6%,11,4.5µM*
Cc1[nH]c2ccccc2c1C(=O)C(=O)N1CCN(c2ccccc2Cl)CC1,10,-76*,i,-3%,8,-12%
COc1cccc(CNC(=O)c2ccc(OC)c(S(=O)(=O)NC3CCCC3)c2)c1,1,-5,i,-4%,-11,5%

# Compound activity (PubChem BioAssay)
